{"source": "PubChem BioAssay (NCI)", "note": "About 83,000 compounds went through this panel and 20% of them were active in at least one assay; those are over-represented in the sample as a whole.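 In brief: 96-well plates, 48 h treatment, single concentration, percent growth endpoint.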 Values without a mark were called inactive. Activity calls are given as the source filed them. How the source made its calls: active means growth percent below 10; inactive means the rest.", "data": [{"system": "SW-620 colon", "test": "NCI-60 one-dose screen, 48 h (100 = growth as untreated, 0 = no growth, -100 = all killed)", "details": "10 µM unless noted", "values": [{"smiles": "O=C(O)C1C[C@](O)(c2ccc(F)cc2)[C@@H](c2ccc(F)cc2)O1", "note": "(some centres undefined)", "growth": "116%"}, {"smiles": "N=C(N)c1ccc(-c2ccc(-c3ccc(Cl)cc3Cl)o2)cc1", "growth": "-67.3% (active)"}, {"smiles": "C[N+](C)(C)CCOC(OCC[N+](C)(C)C)(c1ccccc1)c1ccccc1", "growth": "103%"}, {"smiles": "NC(N)=N/N=C/CO", "growth": "106%"}, {"smiles": "CCCCNC(=O)NS(=O)(=O)c1ccc(N2N=C(c3ccc(C)cc3C)CC2c2ccc(N(C)C)cc2)cc1", "note": "(centres undefined)", "growth": "61.8%"}, {"smiles": "N[C@H]1CCC[C@@H]1NCCCCN1C(=O)c2cccc3cccc(c23)C1=O", "growth": "30%"}, {"smiles": "O=C1Nc2ccccc2/C1=N/N=C/c1c[nH]c2ccccc12", "growth": "71.5%"}, {"smiles": "C[C@@H]1CC[C@@H]2[C@@H]1[C@H](OC(=O)/C=C/c1ccccc1)[C@]1(C3CCCCC3)C[C@@H](NC(=O)CO)[C@@]2(C)O1", "growth": "90%"}, {"smiles": "CCCN1CCN(c2ccc3nc(-c4ccc5nc(-c6ccc(OCC)c(OCC)c6)[nH]c5c4)[nH]c3c2)CC1", "growth": "-65.9% (active)"}, {"smiles": "CCc1cc(Cc2cc(CC)cc(C(C)(C)C)c2O)c(O)c(C(C)(C)C)c1", "growth": "23.3%"}, {"smiles": "CNC(=O)c1c(NC(=O)c2ccc(C(C)(C)C)cc2)sc2c1CCC(=O)C2", "growth": "-62.3% (active)"}, {"smiles": "CC(C)(C)c1ccc(C(=O)Nc2sc3c(c2C(N)=O)CCC(=O)C3)cc1", "growth": "-36.7% (active)"}, {"smiles": "COc1ccc(-n2nnc(C(=O)NCCc3c[nH]c4ccc(F)cc34)c2C)cc1", "growth": "101%"}, {"smiles": "C=CCN1C(=O)[C@]2(SC1=S)[C@H](c1cccc(Cl)c1)CN(C)[C@]21C(=O)NC2C=CC(Cl)=C[C@H]21", "note": "(some centres undefined)", "growth": "30.8%"}]}]}
